Rce1 inhib: yeast Rce1p protease inhibitors, primary screen, biochemical, fluorescence, cell-free homogeneous; yeast membranes, quenched prenylated peptide cleavage fluorescence; calls only; CAAX prenyl protease 2 (Saccharomyces cerevisiae (strain ATCC 204508 / S288c)), Q03530; hit rate 0.27% among 290,000;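 active = fall in fluorescence gain of 50% or more versus controls, with final raw signal at or below 3038400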;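 note: plate controls were neutral control wells for no effect and wells lacking membranes for full effect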
Kir21 block: inhibitors of mouse Kir2.1 inward-rectifier potassium channel; Inward rectifier potassium channel 2 (Mus musculus), P35561; HEK293-Kir2.1, FluxOR thallium flux fluorescence; hits give low values; B-score at 10 µM; hit rate 0.85% among 310,000;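 active = fluorescence ratio B-score at or below minus 3 SD of library scores, with starting-brightness B-score within 2 SD, cut at about -4.2 in these data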;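 note: channel flux triggered by added potassium and thallium sulfate stimulus; B-score of peak minus minimum fluorescence over baseline after thallium stimulus; more negative B-score means stronger Kir2.1 block with less thallium influx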
Target sequence (P35561 whole entry, looked up): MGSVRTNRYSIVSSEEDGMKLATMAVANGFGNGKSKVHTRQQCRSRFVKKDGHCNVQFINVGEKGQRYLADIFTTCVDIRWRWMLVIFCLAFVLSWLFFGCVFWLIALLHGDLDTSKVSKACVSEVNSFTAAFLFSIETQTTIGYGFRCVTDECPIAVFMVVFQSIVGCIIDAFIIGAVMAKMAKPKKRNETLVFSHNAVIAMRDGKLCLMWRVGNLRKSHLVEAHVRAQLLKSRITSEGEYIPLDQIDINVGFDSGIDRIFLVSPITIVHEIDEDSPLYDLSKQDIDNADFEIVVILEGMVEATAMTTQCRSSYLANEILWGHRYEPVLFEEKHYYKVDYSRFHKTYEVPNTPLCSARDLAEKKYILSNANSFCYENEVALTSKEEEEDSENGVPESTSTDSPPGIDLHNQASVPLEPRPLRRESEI
PfM18AAP inh: PfM18AAP inhibitors, malaria aminopeptidase, primary screen, biochemical, QFRET, recombinant enzyme | inhibition, % at 7.35 µM | hit rate 1.2% among 290,000 | H-Glu-NHMec fluorogenic cleavage | AID 1822, 2009 | M18 aspartyl aminopeptidase (Plasmodium falciparum 3D7);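 active = inhibition above the campaign mean inhibition over all tested compounds plus 3 SD, cut at about 28% in these data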;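 note: 0% = plate median of test compound wells and 100% = 2 mM ZnCl2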
FID counter: compounds displacing fluorescent DNA intercalator, primary screen, artefact control for HCV NS3 helicase inhibitor project, biochemical, FID fluorescence. DNA fluorescent intercalator displacement. AID 1845, 2009. hit rate 0.17% among 290,000. inhibition, % at 7.9 µM; in the data active = inhibition above about 37%;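 note: 0% = vehicle and 100% = reference compound; higher means more ethidium bromide displaced from hairpin DNA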
* marks the source's active call; other numbers are inactive results; i = inactive; . = not tested or not shown; + = active, no number. Compounds with a hit are over-represented: about 2.3% of the library has one in this group of screens.

SMILES | Rce1 inhib | Kir21 block | PfM18AAP inh | FID counter
CC(=O)Nc1ccc(S(=O)(=O)c2cc(O)ccc2O)cc1 | i | 0.88 | 2 | -1
Cc1[nH][nH]c(=O)c1C(c1ccc(Cl)cc1)c1c(C)[nH][nH]c1=O | i | -0.11 | 17 | -6
CCCCNC(=S)N(CCN(C)C)Cc1cc2cc3c(cc2[nH]c1=O)OCCO3 | i | -0.55 | 21 | 8
O=C(NC(=S)NNC(=O)c1ccc(Cl)cc1Cl)c1cccnc1 | i | 0.01 | 38* | -5
COCCn1cc(C(=O)NCCN(C)C)c2c3ccccc3n(C)c2c1=O | + | 0.73 | -1 | -4
Cc1cc(OC(C)C(=O)NCC(O)c2ccccc2)c2c(C)cc(=O)oc2c1 (configuration not stated) | i | 0.43 | -12 | -29
COC(C/C=C\[C@@H](O)[C@@H](C)OCc1ccccc1)OC | i | 1.1 | . | .
CSc1nnc(-c2sccc2OCc2ccc(C)cc2)n1C | i | -4.3* | -6 | -24
O=C1c2ccccc2S(=O)(=O)c2cc(C(=O)N3CCN(C(=O)c4ccccc4)CC3)ccc21 | i | -0.06 | . | .
CCN(CC)c1ccc(C=Nc2cc(C)ccc2C)c(O)c1 | i | -0.35 | 5 | -10
COc1ccc(-c2ccc(NCCN3CCOCC3)nn2)cc1OC | i | 0.77 | 0 | -1
O=C(CSc1nccn1-c1ccc(Cl)cc1)N1CCCc2ccccc21 | i | -9.3* | 3 | -33
CC(OC(=O)Cc1cccc(C(F)(F)F)c1)C(=O)Nc1ccc(Cl)cn1 (configuration not stated) | i | -3.2 | 4 | -17
Cc1ccc(NC(=O)c2ccc3nsnc3c2)c(C)c1 | i | 1.4 | -11 | -9
COc1cccc(/C=N/Nc2nc3ccccc3[nH]2)c1O | i | 1.4 | 30* | 3
COc1ccc(C[C@H]2CN3C(=NC[C@H]3Cc3ccccc3)N2CCNC(=O)c2ccc(C)c(Br)c2)cc1 | i | -7.3* | . | .
O=C(Cn1cnc2ccccc2c1=O)NCCC(=O)Nc1ccc(F)cc1 | i | 0.78 | -6 | -4
Nc1nc2ccccc2n1CCOc1ccc(Br)cc1 | i | -11* | -10 | 15
Cc1cccc(N(C)S(=O)(=O)c2cccc3nsnc23)c1 | i | -4.3* | 2 | -6
COc1ccc(C=O)cc1CSc1nnc(COc2cccc3cccnc23)o1 | i | -4.9* | -4 | -33
Cc1cc(C)nc(N2CCCC(C(=O)NCc3ccccc3F)C2)n1 (configuration not stated) | i | 0.25 | -11 | 0
CCn1c(=O)n(CC)c2cc(S(=O)(=O)N3CCc4ccccc43)ccc21 | i | -4.3* | 2 | -31
COc1ccc2cc(/C(C)=N/NC(=S)Nc3cc(S(=O)(=O)N4CCOCC4)ccc3N3CCOCC3)ccc2c1 | i | -1.3 | 30* | -27
COc1ccc(-n2c(=S)[nH]c3cc(C(=O)NCc4ccccc4)ccc3c2=O)c(OC)c1 | i | 2.6 | 4 | -28
O=C(NCc1ncc(C(F)(F)F)cc1Cl)Nc1ccccc1 | i | 0.88 | -2 | -3
SMILES | Rce1 inhib | Kir21 block | PfM18AAP inh | FID counter
CCOc1c2ccc(C(=O)NCc3ccc(OC)cc3)cc2nn1CCOC | i | -0.93 | -13 | -11
CN1CCc2cccc3c2[C@H]1Cc1ccc(O)c(O)c1-3 | i | . | 35* | 13
CCCCN(C)CC(O)Cn1cc(/C=C/C(=O)c2ccc(C)cc2)c2ccccc21 (configuration not stated) | i | -5.2* | 13 | 23
O=C(NNc1cccc(Cl)n1)c1cccnc1Cl | i | -0.13 | 32* | 2
O=S(=O)(Nc1cc2nc3ccccc3nc2n1Cc1ccccc1)c1ccc(Cl)cc1 | i | -9.5 | 28* | -7
Cc1cc(CC(=O)O)c2oc(-c3ccoc3)cc(=O)c2c1 | i | -0.03 | . | .
CCC(C)NC(=O)c1cn(-c2cccc(OC)c2)c(=O)c2ccccc12 (configuration not stated) | i | 2.1 | 2 | -13
COc1ccc2c(c1OC)C(=O)N(c1cccc(/C=C/C(=O)O)c1)C2 | i | -0.22 | -3 | -18
O=C(NNc1ccc(C2CCCCC2)cc1)C(O)(c1ccccc1)c1cccs1 (configuration not stated) | i | -0.34 | 2 | -9
Oc1ccc(/C=N/N2CCN(C3c4ccccc4-c4ccccc43)CC2)cc1 | i | 1.1 | 1 | -10
S=C(Nc1ccc(Cl)cc1)NC1CCN(Cc2ccccc2)CC1 | i | -4.7* | 3 | 11
Cc1onc(-c2c(F)cccc2Cl)c1C(O)c1ccc(F)cc1 (configuration not stated) | i | -4.4* | -6 | -5
CCOC(=O)c1cnc2c(C)cc(C)cc2c1NCCCN1CCOCC1 | i | -3.3 | -5 | 71*
CC1CCN(CCC(=O)Nc2ccc(Br)cc2)CC1 | i | -4.9* | -6 | 8
CN(C)CCCNc1nc(-c2ccc(Cl)cc2)nc2ccccc12 | i | -0.42 | 6 | 54*
CCOC(=O)Nc1sc2c(c1C(=O)OCC)CCC2 | i | -1.7 | -8 | -7
C/C=C/C=C/[C@H]1Cc2cc(O)cc(O)c2O1 | i | -4.3* | . | .
O=C(NNC(=O)c1ccccc1O)c1cccc(Br)c1 | i | 0.76 | 30* | -2
O=C(COC(=O)CC(c1ccccc1)c1ccccc1)NCc1ccccc1 | . | -5.8* | -1 | -29
Cc1c(OCC(=O)NC2CC(C)(C)NC(C)(C)C2)ccc2c1oc(=O)c1ccccc12 | i | -2.1 | 6 | 32
CCN(CC(=O)Nc1ccc2c(c1)OCCO2)C(=O)COc1ccc(C)cc1 | i | 1.9 | -1 | -24
CCn1c(SCC(=O)N2CCCc3ccccc32)nc2cccnc21 | i | -4.9* | 2 | -23
CCN(CC)CCCN(C(=O)c1ccco1)c1nc(-c2ccc(Cl)cc2)cs1 | i | -6.2* | 1 | 27
CCOC(=O)c1c(C)[nH]c(/C(C)=N/O)c1C | i | 2 | 6 | -6
O=C(O)c1ccc(NC2=C(Cl)C(=O)c3ccccc3C2=O)cc1 | i | -9.1* | 4 | 0
SMILES | Rce1 inhib | Kir21 block | PfM18AAP inh | FID counter
CN1c2ccccc2Sc2cc(N)ccc21 | i | -0.04 | 37* | 2
CC(=O)N1C(C)(C)CC(=NOS(=O)(=O)c2ccccc2)CC1(C)C | . | . | 9 | 1
Cn1c(C(=O)O)cnc1Sc1ncc(C(F)(F)F)cc1Cl | i | -0.03 | 2 | -5
Cc1ccc2c(c1)C(=O)C(=O)N2CCOc1ccccc1 | i | 0.27 | 39* | 3
C=CCn1cnc2c(oc3ccccc32)c1=O | i | -1 | -4 | -1
Cc1ccc(NC2=C(NC(=O)c3ccccc3)C(=O)c3ccccc3C2=O)cc1Cl | i | -0.27 | -10 | 2
S=C(Nc1ccccc1)NC1CCN(Cc2ccccc2)CC1 | i | -1.8 | 2 | 8
O=C(Cc1c(F)cccc1Cl)NCCCn1ccnc1 | i | -0.62 | 28* | 8
COc1ccc(S(=O)(=O)N2c3ccccc3NC(=O)CC2C)cc1 (configuration not stated) | i | -3.2 | -2 | -4
